Assay [1] in a line: Primary qHTS for Huh7 cytotoxicity: counterscreen for inhibitors of MERS-S pseudotyped particle cell entry (AID 1479147).
Assay [2] in a line: Primary qHTS for Vero E6 cytotoxicity: counterscreen for inhibitors of SARS-S pseudo-typed particle cell entry (AID 1479150). Also: potency is read from the fitted curve at half-maximal effect.
Assay [3] in a line: Confirmatory qHTS for VERO E6 Cytotoxicity Assay: Counterscreen for SARS-CoV-2 CPE Assay (AID 1508605). Also: nearly all actives have a fitted effect of over 60% in size. Also: potency is read from the fitted curve at half-maximal effect.
Assay [4] can be described thus: Confirmatory qHTS for activators (rescue) of SARS-CoV-2 Cytopathic Effect (CPE) (AID 1508606). Also: nearly all actives have a fitted effect of over 70% in size. Also: potency is read from the fitted curve at half-maximal effect.
The nature of assay [5]: Primary qHTS for inhibitors of MERS-S pseudo-typed particle cell entry (AID 1479149). Also: nearly all actives have a fitted effect of over 60% in size. Also: potency is read from the fitted curve at half-maximal effect.

Inconclusive results are not listed. Values without a mark were called inactive. Calls of active or inactive are those of the source. Calls follow the shape of the full dose curve.

We go through 43 compounds from PubChem BioAssay (NCATS).

As to `CC1(C)CCC(C)(C)c2cc(NC(=O)c3ccc(C(=O)O)cc3)ccc21`, the Potency result in assay [1] and in assay [2] was “inactive” each time.

For the compound `Clc1ccc2c(c1)CCc1cccnc1C2=C1CCNCC1`, the Potency entry in assay [1], in assay [2] and in assay [3] was “inactive” throughout.

With `NS(=O)(=O)c1cc2c(cc1Cl)NCNS2(=O)=O`, the Potency result in assay [1] and in assay [2] was “inactive” in each case.

Consider `CCCN(CCC)C(=O)C(CCC(=O)OCCCN1CCN(CCOC(=O)Cc2c(C)n(C(=O)c3ccc(Cl)cc3)c3ccc(OC)cc23)CC1)NC(=O)c1ccccc1` (stereo not given), for which the Potency entry in assay [1], in assay [2] and in assay [3] was “inactive” in each case. Moreover, in assay [4], the Potency is 10 µM (active).

Take `CCN(CC)CCOC(=O)C1(c2ccccc2)CCCC1`: the Potency entry in assay [1] and in assay [2] was “inactive” throughout.

As to `OCCN1CCN(CCCN2c3ccccc3C=Cc3ccccc32)CC1`, the Potency result in assay [1] and in assay [2] was “inactive” in each case.

Consider `O=C(CCCN1CCN(c2ccc(F)cc2)CC1)NC1c2ccccc2CSc2ccccc21` (stereo not given), for which the Potency entry in assay [1], in assay [2], in assay [3] and in assay [4] was “inactive” each time.

As for `O=C(Nc1ccc(Cl)cc1)Nc1ccc(Cl)c(C(F)(F)F)c1`, the Potency entry in assay [1] and in assay [2] was “inactive” throughout.

Regarding `CN1CCC(OC(c2ccccc2)c2ccccc2)CC1`, the Potency entry in assay [1] and in assay [2] was “inactive” each time.

As for `c1ccc(CNCCNCc2ccccc2)cc1`, the Potency entry in assay [1] and in assay [2] was “inactive” each time.

As for `CCCCCOc1ccccc1/C(=C\SC)n1ccnc1`, the Potency result in assay [1] and in assay [2] was “inactive” each time.

For `C=C1C[C@H]2[C@@H]3C=C(C)C4=CC(=O)CC[C@]4(C)[C@H]3CC[C@]2(C)[C@@]1(OC(C)=O)C(C)=O`, the Potency entry in assay [1] and in assay [2] was “inactive” each time.

For `CCCCCCCCCCCCCCCCCCOCC(O)CO` (stereo not given), the Potency result in assay [1] and in assay [2] was “inactive” in each case.

Regarding `CC(=O)c1ccc2c(c1)N(CCCN(C)C)c1ccccc1S2`, the Potency entry in assay [1] and in assay [2] was “inactive” in each case.

For `CCCCCC(=O)O[C@]1(C(C)=O)CC[C@H]2[C@@H]3CCC4=CC(=O)CC[C@]4(C)[C@H]3CC[C@@]21C`, the Potency result in assay [1] and in assay [2] was “inactive” in each case.

In the case of `COC(=O)[C@H]1[C@H]2C[C@@H]3c4[nH]c5cc(OC)ccc5c4CCN3C[C@H]2C[C@@H](OC(=O)/C=C/c2ccc(O)c(OC)c2)[C@@H]1OC`, the Potency entry in assay [1], in assay [2] and in assay [3] was “inactive” in each case. Moreover, the Potency in assay [4] is 12.6 µM (active).

With `CN(C)CCCN1c2ccccc2Sc2ccccc21`, the Potency entry in assay [1], in assay [2] and in assay [3] was “inactive” throughout.

With `COc1cc(N)c(Cl)cc1C(=O)NC1CCN(CCCOc2ccc(F)cc2)CC1OC` (stereo not given), the Potency result in assay [2] is “inactive”.

`CCN(CC)CCCC(C)Nc1c2ccc(Cl)cc2nc2ccc(OC)cc12` (stereo not given): the Potency in assay [3] was 11.2 µM (active). The Potency result in assay [4] was “inactive”.

Take `CC(C)OC(=O)C(C(=O)OC(C)C)=C1SC=CS1`: the Potency result in assay [5] and in assay [2] was “inactive” each time.

Consider `CN1CCCC(n2nc(Cc3ccc(Cl)cc3)c3ccccc3c2=O)CC1` (stereo not given), for which the Potency entry in assay [2] was “inactive”.

For the compound `CCCCC1C(=O)N(c2ccccc2)N(c2ccc(O)cc2)C1=O` (stereo not given), the Potency in assay [2] was 22.4 µM (active).

On to `CC(C)COCC(CN(Cc1ccccc1)c1ccccc1)N1CCCC1` (stereo not given), for which the Potency was 8.91 µM (active) in assay [5] and 11.2 µM (active) in assay [4]. In addition, the Potency entry in assay [2] and in assay [3] was “inactive” in each case.

Take `O=C1NCCN1CCN1CCC(c2cn(-c3ccc(F)cc3)c3ccc(Cl)cc23)CC1`: the Potency in assay [5] is 8.91 µM (active).

Regarding `c1ccc(-c2ccc(C(c3ccccc3)n3ccnc3)cc2)cc1` (stereo not given), the Potency result in assay [1] and in assay [3] was “inactive” in each case.

Consider `O=C(CCCN1CCC(O)(c2ccc(Br)cc2)CC1)c1ccc(F)cc1`, for which the Potency result in assay [2] is “inactive”.

For `CC(C(O)c1ccccc1)N(C)CCOC(c1ccccc1)c1ccccc1` (stereo not given), the Potency in assay [5] was 22.4 µM (active); in assay [4], 10 µM (active). In addition, the Potency entry in assay [2] and in assay [3] was “inactive” each time.

As to `CCN(CC)CCNc1ccc(CO)c2sc3ccccc3c(=O)c12`, in assay [3], the Potency was 10 µM (active). In addition, in assay [4], the Potency result was “inactive”.

For `CCN(CC)CCOc1ccc(/C(=C(\Cl)c2ccccc2)c2ccccc2)cc1`, the Potency entry in assay [2] is “inactive”.

Regarding `CCCCN(CCCC)CCC(O)c1cc2c(Cl)cc(Cl)cc2c2cc(C(F)(F)F)ccc12` (stereo not given), the Potency entry in assay [1] and in assay [2] was “inactive” each time. For the same compound, the Potency in assay [4] was 3.55 µM (active).

Turning to `O=C1NC2CCCCN2C12CCN(CCCN1c3ccccc3CCc3ccc(Cl)cc31)CC2` (stereo not given), in assay [5], the Potency is 12.6 µM (active). For the same compound, in assay [2], the Potency result is “inactive”.

For the compound `O=c1[nH]c2ccccc2n1CCCN1CCN(C(c2ccccc2)c2ccccc2)CC1`, the Potency result in assay [1] and in assay [2] was “inactive” each time. The Potency in assay [4] was 11.2 µM (active).

For `CCN(CC)CCOc1ccc2c(c1)C(=O)c1cc(OCCN(CC)CC)ccc1-2`, the Potency in assay [3] was 11.2 µM (active).

As for `Cc1ccc2nc(N)[nH]c(=O)c2c1Sc1ccncc1`, the Potency result in assay [2] is “inactive”.

As to `CCC(C)(C)c1ccc(CC(C)CN2C[C@@H](C)O[C@@H](C)C2)cc1` (stereo not given in full), the Potency result in assay [2] is “inactive”.

Turning to `COC(=O)C1=C(C)NC(C)=C(C(=O)O[C@@H]2CCCN(Cc3ccccc3)C2)[C@@H]1c1cccc([N+](=O)[O-])c1`, the Potency in assay [3] was 11.2 µM (active). Besides, in assay [4], the Potency result was “inactive”.

In the case of `NC(=O)C1(N2CCCCC2)CCN(CCCN2c3ccccc3CCc3ccc(Cl)cc32)CC1`, the Potency in assay [5] is 12.6 µM (active).

For the compound `O=c1c(-c2ccccc2)c1-c1ccccc1`, the Potency result in assay [2] is “inactive”.

Turning to `CCC(=O)c1ccc2c(c1)N(CCCN(C)C)c1ccccc1S2`, the Potency entry in assay [2] and in assay [3] was “inactive” throughout. In addition, in assay [4], the Potency is 11.2 µM (active).

For the compound `CC(=O)c1ccc2c(c1)N(CCCN1CCC(CCO)CC1)c1ccccc1S2`, the Potency entry in assay [1], in assay [2] and in assay [3] was “inactive” each time. The Potency in assay [4] was 11.2 µM (active).

Regarding `CC1CCCCN1CCCOC(=O)c1ccc(OC2CCCCC2)cc1` (stereo not given), the Potency entry in assay [1], in assay [2] and in assay [3] was “inactive” throughout. Further, in assay [4], the Potency is 8.91 µM (active).

For `Fc1ccc(C(c2ccc(F)cc2)N2CCN(C/C=C/c3ccccc3)CC2)cc1`, the Potency entry in assay [1], in assay [2] and in assay [3] was “inactive” throughout. Also, in assay [4], the Potency was 11.2 µM (active).

In the case of `CCCCCCCCCCCCCCCC[N+](C)(C)CCN(Cc1ccc(OC)cc1)c1ncccn1`, in assay [5], the Potency is 10 µM (active).
